Screens deposited in PubChem BioAssay by National Center for Advancing Translational Sciences (NCATS).
Shown are actives, neighbours in structure and some others; about 13% of the full set was active somewhere.
HCMV inh = qHTS Assay for inhibitors of the human cytomegalovirus (HCMV); activity change, negative = inhibition, % at 57.5 µM; HFF cells, HCMV-luciferase reporter, 72 h; stronger effect = lower value; AID 1259415, 2018; 410,000 tested, 4.5% active; in the data active means activity change below about -60%; inconclusive means no clear call, values can overlap the other calls; inactive means above about -39%
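Two compound doses tested in HFFs infected with HCMV-luciferase, MOI 1 PFU/cell, 72 h at 37C. Lysate luminescence read with OneGlo; data normalized against buffer-only and 10uM Salinomycin inhibitor controls.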
HCV inhibitor = qHTS Assay for Inhibitors of Hepatitis C Virus (HCV); Huh7.5.1 HCVcc-Cre infection, luciferase reporter, 44 h; 340,000 tested, 3.4% active; Potency, µM (highest dose often 41.8 µM), for inactives: at the highest dose activity change, negative = inhibition, hits mostly inhibitors; further: potency means the concentration at half of the fitted maximal effect
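Whole-lifecycle infectious HCVcc-Cre system; cells 1,000/well, compound then virus (~0.5 moi) added 4 h after plating, 44 h culture. Luciferase read 15 sec following 15 min substrate incubation, room temp.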
Pf growth 48h = Primary qHTS for delayed death inhibitors of the malarial parasite plastid, 48 hour incubation | Potency, µM (titrated, usually from 28.7 µM), without a hit: at the highest dose activity change, negative = inhibition, usual class: inhibitors | 310,000 tested, 5.9% active | AID 504832, 2011 | P. falciparum luciferase growth in erythrocytes, 48 h; further: potency means the concentration at half of the fitted maximal effect
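Growth was read as firefly luciferase luminescence after a 48 h, 37 C, 5% CO2 exposure of compounds to reporter-bearing P. falciparum cultures (0.1% parasitemia, 2% hematocrit final) in Albumax-supplemented RPMI 1640.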
Pf growth 96h = Primary qHTS for delayed death inhibitors of the malarial parasite plastid, 96 hour incubation. P. falciparum luciferase reporter growth, 96 h. 320,000 tested, 6.9% active. Potency, µM (top dose mostly 28.7 µM), for the others: top-dose activity change, negative = inhibition, actives largely listed as inhibitors; further: potency means the concentration at half of the fitted maximal effect
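P. falciparum expressing integrated firefly luciferase, in erythrocytes at 2% hematocrit, 0.05% parasitemia, incubated with compounds 96 h at 37 C, 5% CO2. Growth inhibition read as loss of luminescence; two-generation exposure targets delayed-death apicoplast inhibitors.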
* marks the source's active call; other numbers are inactive results; ? = inconclusive; / = not tested or not shown. Unless noted, the call rests on the fitted dose curve; in most records, active means well fitted inhibition curve with a large enough effect; inconclusive means small, poorly fitted or top-dose-only effect, or another doubt; inactive means no such curve, though single readings can be large or run the other way. On the % scale 0 is the no-effect control and ±100 the full control effect.

SMILES	HCMV inh	HCV inhibitor	Pf growth 48h	Pf growth 96h
O=C(CSc1nnnn1-c1ccc(O)cc1)Nc1cccc(S(=O)(=O)N2CCCC2)c1	-73*	?	?	/
CC(=O)Oc1ccccc1C(=O)C=Cc1cccc([N+](=O)[O-])c1	-77*	?	/	/
c1cncc(C(c2nnnn2C2CCCCC2)N2CCN3CCCC3C2)c1 (stereo unspecified)	44	18%	-23%	-57%
COc1cccc(-n2nc(C(=O)NCC3CCCO3)c3ccccc3c2=O)c1 (stereo unspecified)	34	0%	-16%	3.7µM*
Cc1ccccc1OCC(O)COc1ccccc1C	-100*	-22%	/	/
FC(F)(F)c1cccc(-n2cc(-c3ccccc3)[nH]c2=S)c1	-16	?	12µM*	134%
Cc1ccc(NC(=O)c2ccc3c(c2)NC(=O)c2ccccc2S3)cc1	-71*	/	/	/
NCCCCCc1cn([C@@H](CCC(=O)O)C(=O)NCCCCCCCCCCC(=O)N2CCNCC2)nn1	5	16%	18%	3%
Cc1ccc(C(c2ccc(C)o2)c2cccc([N+](=O)[O-])c2O)o1	1	8%	7.4µM*	4.7µM*
Cn1c(/C(C#N)=C/c2ccc(O)cc2)nc2ccccc21	16	-11%	-4%	2.3µM*
CCCCCCn1c(O)c(/C=N/N2CCCCCC2)c(=O)[nH]c1=O	-64*	-13%	4%	?
COc1ccc(-c2cc(C3CCN(c4cc(Cl)nc(N)n4)CC3)[nH]n2)cc1	-60*	?	?	?
CCN(CC)c1ccc(CN(C(=O)c2cc(=O)c3ccccc3o2)C2CCS(=O)(=O)C2)cc1 (stereo unspecified)	16	/	/	/
CN(Cc1ccccc1)C(=O)c1ccc(NC(=O)Cc2ccc(NC(=O)C3CCCN(C(=O)C4CCC4)C3)cc2)cc1 (stereo unspecified)	-15	?	/	/
CC1(C)CC(=O)C=C(c2n[nH]nc2-c2ccccc2)C1	-32	/	/	/
C=Cc1ccc(Cn2c(=O)cc(C)c3c(C)nn(-c4ccccc4)c32)cc1	2	/	/	/
COc1cccc(-c2nn(C)c3sc(C(=O)N4CCN(c5cccc(C(F)(F)F)c5)CC4)cc23)c1	2	/	/	/
COc1cc2c(cc1NC(=O)CN(C)Cc1cccc(OC)c1OC)oc1ccccc12	-25	3.5µM*	-27%	0%
Cc1ccc(S(=O)(=O)c2nc(S(=O)(=O)c3ccc(C)cc3)c(N3CCN(CCO)CC3)s2)cc1	-107*	?	5.2µM*	-31%
CCc1ccc(OCC(=O)N2CCN(c3ccccc3F)CC2)cc1	0	-11%	17%	6.6µM*
COc1ccc(S(=O)(=O)N(CCc2ccccc2)CC(=O)Nc2cc(Cl)ccc2C)cc1	-1	/	/	/
O=C(O)CCS(=O)(=O)c1nc(-c2cccs2)cc(C(F)(F)F)n1	-13	-4%	/	?
Cc1ccc(/C=C2\SC(=S)N(CCCC(=O)Nc3ccccc3C(=O)O)C2=O)cc1	?	1%	18%	?
Cc1ccc(N2CCN(CC(O)COc3cccc(C)c3)CC2)cc1 (stereo unspecified)	-62*	-5%	-5%	38%
CN(CC(=O)Nc1cccc(S(=O)(=O)N2CCCC2)c1)CC(=O)Nc1ccc(F)c(F)c1F	-12	?	/	/
SMILES	HCMV inh	HCV inhibitor	Pf growth 48h	Pf growth 96h
Cc1cc(C)cc(N(C(=O)Cn2nnc3ccccc32)C(C(=O)NCc2ccco2)c2ccncc2)c1 (stereo unspecified)	14	-14%	-21%	18%
COc1cc2c(c(OC)c1OC)-c1ccc(OC)c(=O)cc1[C@@H](NC(C)=O)CC2	-89*	9%	?	?
Cc1ccc(C)c(S(=O)(=O)N2CCN(C(=O)CSc3ccccc3)CC2)c1	-1	/	15%	-11%
CCN(CC)c1ccc(/C=C2\C(=O)NC(=S)N(C)C2=O)o1	2	-25%	116%	76%
CCCCC(=O)NC(c1cccs1)c1cc(Cl)c2cccnc2c1O (stereo unspecified)	-100*	2.2µM*	0.74µM*	0%
CCc1ccc2[nH]c(=O)c(CN(CCN(CC)CC)C(=O)Nc3ccccc3OC)cc2c1	-31	0%	15µM*	31%
Cc1nc(N)nc(N)c1Oc1ccc(Cl)cc1	-39	?	/	/
CC(C)Nc1nc(-c2ccccn2)nc(-c2ccccc2)c1C#N	-67*	8%	-1%	?
COc1cc(-c2nccc3cc4c(cc23)OCO4)cc(OC)c1OC	60	-14%	/	/
CN(Cc1ccccc1)C(=O)CSc1nc(-c2ccc(F)cc2)cc(C(F)(F)F)n1	-17	/	/	/
COc1cccc2cc(C(=O)NCCc3c(C)[nH]c4ccc(F)cc34)c(=O)oc12	6	/	/	/
O=C(CSc1nnc(-c2cccs2)o1)Oc1ccc(Cl)cc1	15	/	/	/
CC(Oc1ccccc1)C(=O)Nc1cc(Cl)ccc1-n1cncn1 (stereo unspecified)	0	?	3.7µM*	2.3µM*
Clc1ccc(CSc2nnc(-c3ccccn3)n2Cc2ccco2)cc1Cl	-20	/	/	/
O=C(Nc1ccccc1)Nc1nc(-c2ccc(F)c(F)c2)cs1	/	-23%	12µM*	13µM*
CCOc1ccc(-n2c(C)cc(/C=N/NC(=O)C(N)=O)c2C)cc1	-16	?	-6%	0%
COCCn1c(-c2ccco2)nc2nc3ccccc3nc21	6	?	-4%	-10%
CSc1ncc(Cl)c(C(=O)Nc2ccccc2[N+](=O)[O-])n1	54	4%	66%	9.3µM*
CCn1cc([N+](=O)[O-])c(C(=O)N2N=C(c3ccc4ccccc4c3)CC2c2ccccc2O)n1 (stereo unspecified)	82	10µM*	8.3µM*	?
COc1ccc(S(=O)(=O)N(C(C)=O)c2ccc(OC(C)=O)c3ccccc23)cc1[N+](=O)[O-]	-30	?	6.6µM*	-3%
CCc1ccccc1NC(=O)Nc1nnc(N(CC)c2ccccc2)s1	-6	/	/	/
COc1ccc(Cl)cc1NC(=O)CN(C)C(=O)C1CC(=O)N(Cc2ccc(C)cc2)C1 (stereo unspecified)	-4	32µM*	?	-2%
CCc1ccccc1NC(=O)CN1CCN(C(=O)CNC(=O)c2ccc(-c3ccccc3)cc2)CC1	-35	11µM*	?	?
COc1ccc(/C=C2\SC(=O)N(CCCC(=O)Nc3ccc(C(=O)O)cc3)C2=O)cc1	-101*	/	/	/
CCn1nc(C(=O)NNC(=O)c2ccccc2OCc2c(C)noc2C)c2ccccc2c1=O	-83*	?	?	?
CNC(=S)NNC(=O)c1sccc1OCc1ccc(Cl)cc1Cl	8	-1%	0%	55%
CCCNC(=O)N1CC(=O)N2[C@@H](CO)[C@H](c3ccc(Br)cc3)[C@@H]2C1	-5	/	/	/
CCOc1ccc(/C=C/c2nc(C#N)c(NCCc3ccccc3)o2)cc1	-3	/	/	/
